Screening data as filed in PubChem.
An excerpt weighted towards active compounds, which were near 1.8% of everything screened.
Mcl1 Noxa PPI: disrupts binding of human Mcl-1 to Noxa peptide | Q07820 | TR-FRET Mcl-1/Noxa peptide binding, 2 h | inhibition, % at 21.7 µM | 220,000 tested, 1.5% active | AID 1022;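 active = compounds that cut the protein-peptide binding signal by more than 50% relative to plate controls in a single-dose test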;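 note: His-tagged Mcl-1 with rhodamine Noxa BH3 peptide and terbium anti-His antibody; 0% = Mcl-1 plus Noxa peptide wells and 100% = peptide-only wells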
Bim-Mcl-1: inhibitors of Bim-Mcl-1 interaction, human; Q07820; Bead-based flow cytometry, Bim peptide-Mcl-1 binding; inhibition, % at 10 µM; 190,000 tested, 0.1% active; AID 1009; in the data active = inhibition above about 40%;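 note: 0% = no compound tracer wells and 100% = peptide blocker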
Mcl1 Bid PPI: Mcl-1/Bid interaction inhibition; 220,000 tested, 0.97% active; inhibition, % at 21.7 µM; TR-FRET Mcl-1/Bid-Dy647 peptide binding, 1536-well; AID 1021; Q07820;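 active = compounds that cut the binding signal by more than half at the single screening dose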;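 note: His-tagged Mcl-1 with europium anti-His antibody binding Bid BH3 peptide; 0% = Mcl-1 plus peptide wells and 100% = peptide-only wells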
TLR4-MyD88 BLA: blocks binding of human TLR4 to MyD88 | HeLa CL3-4 TLR4/MyD88 BLA complementation, FRET ratio | inhibition, % at 8.4 µM | 200,000 tested, 0.18% active | AID 861; in the data active = inhibition above about 25%;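 note: 0% = vehicle and 100% = reference inhibitor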
TLR9-MyD88 block: blocks human TLR9 binding to MyD88; inhibition, % at 4.98 µM; AID 504734; 340,000 tested, 0.21% active; CHO BLA complementation TLR9-MyD88, CCF4 FRET ratio;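 active = inhibition above the mean over all tested compounds plus 3 SD, cut at about 21% in these data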;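 note: 0% = DMSO only wells and 100% = clavulanate BLA inhibitor control wells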
NOD2-RIPK2 inh: inhibitors of human NOD2-RIPK2 interaction | CHO BLA complementation NOD2-RIPK2, CCF4 ratio | inhibition, % at 4.98 µM | 360,000 tested, 0.38% active | AID 624267; in the data active = inhibition above about 21%;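 note: 0% = vehicle only and 100% = reference blocker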
Active calls of the source: *; . = not tested or not shown; ! = not active in a repeat.

SMILES | Mcl1 Noxa PPI | Bim-Mcl-1 | Mcl1 Bid PPI | TLR4-MyD88 BLA | TLR9-MyD88 block | NOD2-RIPK2 inh
S=c1nc(-c2cc(Cl)ccc2Cl)[nH][nH]1 | 50 | 0 | 58* | 4 | 3 | -6
O=C(O)C1Nc2c(O)cc(Cl)c([N+](=O)[O-])c2C2C=CCC12 (stereo not drawn) | 105* | 9 | 97* | -2 | -9 | -1
Cc1cccc(N(CC(=O)Nc2c(C)n(C)n(-c3ccccc3)c2=O)S(C)(=O)=O)c1 | 4 | -2 | 99* | 3 | 9 | -7
Nc1ccc(N2CCN(C(=O)c3cccs3)CC2)cc1 | 61* | 15 | -91 | -11 | -10 | 0
N#C/C(=C(/O)CSc1ncn[nH]1)c1nc2ccccc2[nH]1 | 48 | -3 | -45 | 0 | -5 | 0
CN1CCN(NC(=O)c2cc(Br)ccc2Cl)CC1 | 6 | 1 | -26 | 1 | -4 | 1
COC(=O)C1C=CC(OC2OC(COC(C)=O)C(OC(C)=O)C(OC(C)=O)C2OC(C)=O)n2c(=O)n(-c3ccccc3)c(=O)n21 (stereo not drawn) | . | . | . | . | 4 | -14
COC(=O)c1ccccc1NC(=O)/C=N/O | 2 | 1 | -26 | -4 | 8 | 5
Cc1cc(NC2C3CC4CC(C3)CC2C4)n2ncnc2n1 (stereo not drawn) | -4 | 10 | -4 | 2 | 2 | 5
O=C(Nc1nc(-c2ccccn2)cs1)c1ccc(Cl)s1 | -82 | 0 | -51 | 13 | 8 | -8
COc1ccc(-c2nc3oc4cc(OC)ccc4c(=O)c3c(=O)n2Cc2ccco2)cc1 | 52* | -5 | 28 | 0 | 8 | 4
CN(CCOc1ccccc1Cl)Cc1ccccc1 | . | . | . | . | -1 | 6
CCCCN1C(=O)N(C)C2C1N(C)C(=O)N2CCCC (stereo not drawn) | 63* | . | 2 | -4 | 7 | -5
O=C(Cn1ncc(Cl)c(Cl)c1=O)c1ccc2c(c1)OCCO2 | . | . | . | . | 2 | 14
O=C(c1[nH]c(C(F)(F)F)nc1-c1ccccc1)N1CCN(c2ncccc2C(F)(F)F)CC1 | . | . | . | . | . | -3
COC(=O)c1ccc2[nH]ccc2c1 | . | . | . | . | -15 | -26
COc1ccc(CCNC(=O)CCS(=O)(=O)Cc2ccccc2C)cc1OC | . | . | . | . | -6 | 4
FC(F)(F)c1cnc(Nc2ccc(N3CCOCC3)cc2)c(Cl)c1 | 61* | 3 | -24 | -11 | -1 | -9
C=CCNC(=S)NNC(=O)c1ccc([N+](=O)[O-])cc1 | 68* | 0 | -13 | 1 | 8 | -9
Cn1cccc1Cc1nnc(SCC(=O)Nc2cccc(Cl)c2)n1-c1ccc(F)cc1 | 3 | -2 | 65* | -3 | -5 | -11
CCOC(=O)c1c(NC(=O)Cn2c(C)nc3ccccc32)sc2c1CCC2 | -19 | 1 | -18 | -26 | -6 | 4
O=C(CSc1nnc(Nc2ccccc2)s1)NCc1ccco1 | 2 | 0 | -37 | -14 | 9 | -1
COc1ccc(C2C(C#N)=C(C)NC3=C2S(=O)(=O)c2ccccc23)cc1 (stereo not drawn) | 6 | 48* | -3 | 10 | -10 | -8
O=C(/C=C/c1cccnc1)c1ccc(O)cc1 | 85* | . | -49 | . | -3 | 2
CCCCCCn1nc(C(=O)Nc2nc3c(s2)CCCC3)c2ccccc2c1=O | 25 | 45* | 10 | -4 | 0 | -9
SMILES | Mcl1 Noxa PPI | Bim-Mcl-1 | Mcl1 Bid PPI | TLR4-MyD88 BLA | TLR9-MyD88 block | NOD2-RIPK2 inh
COc1cc(-c2nc3cnccn3c2Nc2ccc(C)cc2)ccc1O | 18 | 2 | -46 | -3 | 4 | -6
Cn1c(=S)[nH]c2scc(-c3cccs3)c2c1=O | 64* | 0 | -47 | 7 | -6 | 6
Cc1ccc(-c2nn(CC(=O)NCc3cc(-c4nn(C)c(=O)c5ccccc45)ccc3C)c(=O)c3ccccc23)cc1 | -48 | 1 | 79* | -3 | -16 | 2
CN(C)CCNCCCNc1c2ccccc2nc2cccc([N+](=O)[O-])c12 | . | . | . | . | -7 | -5
Cc1cccc(NC(=O)CN2C(=O)S/C(=C\c3ccc(O)c([N+](=O)[O-])c3)C2=O)c1 | 21 | 1 | -43 | -23 | 11 | -5
CC(=O)Oc1cccc(N2C(=O)c3ccc(C(=O)O)cc3C2=O)c1 | 25 | -2 | 23 | -4 | -7 | -1
O=C(COc1ccc(/C=N/NC(=O)c2cc3ccccc3o2)cc1Cl)Nc1ccccc1 | 23 | -3 | 84* | -2 | -2 | -13
O=C(O)c1ccc(Nc2cc(Cl)c3nonc3c2[N+](=O)[O-])cc1 | 39 | 1 | -21 | 11 | 10 | -2
O=C1CCNc2cc3ccccc3cc21 | 60* | 4 | -88 | 3 | 2 | -1
COc1cccc2c1NC(C(=O)O)C1CC=CC21 (stereo not drawn) | 101* | 6 | 75* | -10 | -7 | 20
O=C1NC(c2ccc(Br)cc2)=N/C1=C/c1ccco1 | 26 | -4 | 33 | 13 | -4 | -2
Cc1cccc(OCCCC(=O)Nc2ccc(S(N)(=O)=O)cc2)c1 | 6 | -2 | 1 | 0 | -2 | -15
O=[N+]([O-])c1ccc(-c2nc3ccc([N+](=O)[O-])cc3[nH]2)cc1 | 63* | 0 | 78* | 6 | 3 | -10
CCOC(=O)[C@]12CCC=C1N(Cc1ccccc1)C(=O)[C@H](CC(=O)NCc1ccc(OC)c(OC)c1)C2 | . | . | . | . | . | -12
O=C(N/N=C1\C(=O)c2cccc3cccc1c23)c1ccc(O)cc1 | 54* | 1 | -24 | -11 | -4 | -7
CC(=O)c1cc(C#N)c(SCc2ccccn2)nc1C | 88* | . | -27 | . | . | -16
CCOC(=O)c1c(NC(=O)COC(=O)CNC(=O)c2ccc(Cl)cc2Cl)sc(C(=O)N(C)C)c1C | . | . | . | . | 6 | 1
O=C(NC(Cc1ccccc1)C(=O)O)OCc1ccccc1 (stereo not drawn) | 10 | -1 | -25 | 18 | -7 | 0
CCOC(=O)Cc1csc(SCC(=O)Nc2nccs2)n1 | . | . | . | . | -4 | -1
Cc1cccc(NC(=O)C2CCN(c3nc(C)cc(C)n3)CC2)c1 | -14 | 3 | 94* | 0 | -4 | -1
O=C(O)c1ccc(C(=O)c2cc([N+](=O)[O-])cc([N+](=O)[O-])c2)cc1 | . | . | . | . | -5 | -7
Cc1cccc(/N=C/c2sc3ccccc3c2O)n1 | 82* | . | 18 | . | -1 | -6
Cc1cccc(OCC(=O)Nc2ccc(N3CCCC3)cc2)c1C | 62* | 20 | -24 | . | 5 | -8
COC(=O)N/N=C/c1cc(N=Nc2ccccc2Cl)ccc1O | 88* | . | 7 | . | 8 | 1
CCCOc1ccc(/C=C/C(=O)NCc2ccccc2)cc1 | 9 | 0 | -18 | 3 | -6 | 0
Cc1cc(C2C(C#N)=C(N)OC3=C2C(=O)CCC3)c(C)s1 (stereo not drawn) | 8 | -2 | -1 | 4 | 10 | 0
